According to PubChem BioAssay (Tox21):
Results filed as inconclusive are left out. Entries that show only a call come without a potency. Calls of active or inactive are those of the source. Unless noted, calls come from the whole dose curve.

Tested on: not listed separately
Assay: p53 small molecule agonists, cell-based qHTS assay: qHTS cell viability counter screen (AID 1963581); note: nearly all actives have a fitted effect of over 45% in size
Conditions: p53RE-bla HCT-116 viability, ATP luminescence, 16 h; series mostly up to 66 µM
Method in brief: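 Cytotoxicity read-out: ATP-based luminescence (CellTiter-Glo, 30 min RT) measured in the same wells as the p53 reporter assay, HCT-116 p53RE-bla cells, 16 h compound exposure at 37 C.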

SMILES	Potency
Nc1ncc([N+](=O)[O-])s1	inactive
Oc1ccccc1-c1ccccc1	inactive
ClCc1ccccc1	inactive
CCCCC(C#N)(Cn1cncn1)c1ccc(Cl)cc1 (centres undefined)	inactive
Cc1ccccc1N	inactive
CCCC1CCCCN1 (centres undefined)	inactive
ClC(Cl)(Cl)c1ccccc1	inactive
CCCCCCCCCCCCBr	inactive
c1ccc2c(c1)Oc1ccccc1O2	inactive
Cc1ccc(N)cc1	inactive
O=C(CCl)CCl	inactive
Nc1ccc(Cl)cc1	inactive
O=S(=O)(O)C(F)(F)C(F)(F)C(F)(F)C(F)(F)C(F)(F)C(F)(F)F	inactive
CC(Cl)C(=O)O (centres undefined)	inactive
c1ccc2c(c1)oc1ccccc12	inactive
CC[C@H](N)c1ccccc1	inactive
C=CC(=O)OCCO	inactive
C=C(C)[C@@H]1CC=C(C=O)CC1	inactive
CN(CCO)CCO	inactive

SMILES	Potency
COc1ccc(N)cc1	inactive
CCCCCCCCCCOC(=O)c1ccccc1C(=O)OCCCCCCCCCC	inactive
COS(=O)(=O)c1ccc(C)cc1	inactive
CC1(C)CC(=O)CC(C)(C)N1[O]	inactive
CCN(CCO)CCO	inactive
O=C(O)c1ccc(=O)[nH]c1	inactive
Nc1ccccc1Cl	inactive
O=C1C(Cl)=C(Cl)C(=O)c2ccccc21	inactive
CCCCCCOC(=O)c1ccccc1C(=O)OCCCCCC	inactive
CCCCOCCOC(C)=O	inactive
C1CCC2CCCCC2C1 (centres undefined)	inactive
Cc1cc(-c2ccc(N)c(C)c2)ccc1N	inactive
CN(C)C(=O)C(c1ccccc1)c1ccccc1	inactive
CC1=C(C(=O)Nc2ccccc2)SCCO1	inactive
Cc1ccccc1CCl	inactive
COC(=O)c1ccccc1N	inactive
Cc1ccc(O)c(C)c1	inactive
C#CC(C)(C)NC(=O)c1cc(Cl)cc(Cl)c1	inactive
CCC(C)n1c(=O)[nH]c(C)c(Br)c1=O (centres undefined)	inactive

Tested on: not listed separately
Assay: p53 small molecule agonists, cell-based qHTS assay (AID 1963582; active = well fitted activation curve with a large enough effect in the signal ratio in the repeat runs, not every such curve was filed as active; the % refers to the signal ratio)
Conditions: HCT-116 p53RE-bla reporter, beta-lactamase FRET ratio, 16 h; series mostly up to 66 µM
Method in brief: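 Fluorescence intensity read-out of a beta-lactamase reporter under a p53 response element. Cells were exposed to DMSO-dissolved compounds for 16 h at 37 C, then developed with FRET substrate for 2 h at RT.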

SMILES	Potency
Nc1ncc([N+](=O)[O-])s1	inactive
Oc1ccccc1-c1ccccc1	inactive
ClCc1ccccc1	inactive
CCCCC(C#N)(Cn1cncn1)c1ccc(Cl)cc1 (centres undefined)	inactive
Cc1ccccc1N	inactive
CCCC1CCCCN1 (centres undefined)	inactive
ClC(Cl)(Cl)c1ccccc1	inactive
CCCCCCCCCCCCBr	inactive
c1ccc2c(c1)Oc1ccccc1O2	inactive
Cc1ccc(N)cc1	inactive
O=C(CCl)CCl	inactive
Nc1ccc(Cl)cc1	inactive
O=S(=O)(O)C(F)(F)C(F)(F)C(F)(F)C(F)(F)C(F)(F)C(F)(F)F	inactive
CC(Cl)C(=O)O (centres undefined)	inactive
c1ccc2c(c1)oc1ccccc12	inactive
CC[C@H](N)c1ccccc1	inactive
C=CC(=O)OCCO	inactive
C=C(C)[C@@H]1CC=C(C=O)CC1	inactive
CN(CCO)CCO	inactive

SMILES	Potency
COc1ccc(N)cc1	inactive
CCCCCCCCCCOC(=O)c1ccccc1C(=O)OCCCCCCCCCC	inactive
COS(=O)(=O)c1ccc(C)cc1	inactive
CC1(C)CC(=O)CC(C)(C)N1[O]	inactive
CCN(CCO)CCO	inactive
O=C(O)c1ccc(=O)[nH]c1	inactive
Nc1ccccc1Cl	inactive
O=C1C(Cl)=C(Cl)C(=O)c2ccccc21	inactive
CCCCCCOC(=O)c1ccccc1C(=O)OCCCCCC	inactive
CCCCOCCOC(C)=O	inactive
C1CCC2CCCCC2C1 (centres undefined)	inactive
Cc1cc(-c2ccc(N)c(C)c2)ccc1N	inactive
CN(C)C(=O)C(c1ccccc1)c1ccccc1	inactive
CC1=C(C(=O)Nc2ccccc2)SCCO1	inactive
Cc1ccccc1CCl	inactive
COC(=O)c1ccccc1N	inactive
Cc1ccc(O)c(C)c1	inactive
C#CC(C)(C)NC(=O)c1cc(Cl)cc(Cl)c1	inactive
CCC(C)n1c(=O)[nH]c(C)c(Br)c1=O (centres undefined)	inactive

Target: 5-hydroxytryptamine receptor 2A (Homo sapiens) (UniProt P28223)
Sequence (P28223 whole entry, looked up): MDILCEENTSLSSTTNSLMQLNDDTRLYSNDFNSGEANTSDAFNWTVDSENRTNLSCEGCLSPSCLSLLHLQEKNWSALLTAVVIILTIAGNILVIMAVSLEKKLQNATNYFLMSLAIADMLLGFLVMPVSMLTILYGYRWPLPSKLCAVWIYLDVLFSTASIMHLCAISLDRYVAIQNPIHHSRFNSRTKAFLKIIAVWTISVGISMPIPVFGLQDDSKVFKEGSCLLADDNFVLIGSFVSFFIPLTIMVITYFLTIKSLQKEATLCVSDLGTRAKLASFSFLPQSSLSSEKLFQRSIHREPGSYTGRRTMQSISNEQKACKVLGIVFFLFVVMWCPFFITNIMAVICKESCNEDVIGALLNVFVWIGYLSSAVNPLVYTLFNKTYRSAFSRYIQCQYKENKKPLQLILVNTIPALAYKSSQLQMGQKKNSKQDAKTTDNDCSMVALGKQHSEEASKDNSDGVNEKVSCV
Assay: 5-hydroxytryptamine receptor 2A (HTR2A) small molecule antagonists, cell-based qHTS assay (AID 1963586); note: nearly all actives have a fitted effect of over 45% in size; note: potency is the fitted concentration of half-maximal effect
Conditions: HTR2A-CHO cells, DOI-induced calcium flux, fluorescence; series mostly up to 61.5 µM
Method in brief: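 CHO cells stably expressing human HTR2A were plated for 18 h at 37 C, then loaded with calcium dye for 1 h. Compounds were preincubated 5 min at room temperature before DOI (4 nM solution) was added. Kinetic fluorescence was read for 3 min.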

SMILES	Potency
Nc1ncc([N+](=O)[O-])s1	inactive
Oc1ccccc1-c1ccccc1	inactive
ClCc1ccccc1	inactive
CCCCC(C#N)(Cn1cncn1)c1ccc(Cl)cc1 (centres undefined)	inactive
Cc1ccccc1N	inactive
CCCC1CCCCN1 (centres undefined)	inactive
ClC(Cl)(Cl)c1ccccc1	inactive
CCCCCCCCCCCCBr	inactive
c1ccc2c(c1)Oc1ccccc1O2	inactive
Cc1ccc(N)cc1	inactive
O=C(CCl)CCl	inactive
Nc1ccc(Cl)cc1	inactive
O=S(=O)(O)C(F)(F)C(F)(F)C(F)(F)C(F)(F)C(F)(F)C(F)(F)F	inactive
CC(Cl)C(=O)O (centres undefined)	inactive
c1ccc2c(c1)oc1ccccc12	inactive
CC[C@H](N)c1ccccc1	inactive
C=CC(=O)OCCO	inactive
C=C(C)[C@@H]1CC=C(C=O)CC1	inactive
CN(CCO)CCO	inactive

SMILES	Potency
COc1ccc(N)cc1	inactive
CCCCCCCCCCOC(=O)c1ccccc1C(=O)OCCCCCCCCCC	inactive
COS(=O)(=O)c1ccc(C)cc1	inactive
CC1(C)CC(=O)CC(C)(C)N1[O]	inactive
CCN(CCO)CCO	inactive
O=C(O)c1ccc(=O)[nH]c1	inactive
Nc1ccccc1Cl	inactive
O=C1C(Cl)=C(Cl)C(=O)c2ccccc21	26.6 µM (active)
CCCCCCOC(=O)c1ccccc1C(=O)OCCCCCC	inactive
CCCCOCCOC(C)=O	inactive
C1CCC2CCCCC2C1 (centres undefined)	inactive
Cc1cc(-c2ccc(N)c(C)c2)ccc1N	inactive
CN(C)C(=O)C(c1ccccc1)c1ccccc1	inactive
CC1=C(C(=O)Nc2ccccc2)SCCO1	inactive
Cc1ccccc1CCl	inactive
COC(=O)c1ccccc1N	inactive
Cc1ccc(O)c(C)c1	inactive
C#CC(C)(C)NC(=O)c1cc(Cl)cc(Cl)c1	inactive
CCC(C)n1c(=O)[nH]c(C)c(Br)c1=O (centres undefined)	inactive
